Among the data in PubChem BioAssay (NCATS) are activation, Potency and activity change, negative = inhibition values, retold here.

Several values for one entry are separate records, joined by “and”; a condition that tells them apart may be missing. Identical values can stand only once. Results filed as inconclusive are left out. Unmarked numbers belong to inactive results. Activity calls are given as the source filed them. The call rests on the fitted dose curve; in most records, active means well fitted curve in the direction sought with a large enough effect; inconclusive means small, poorly fitted or top-dose-only effect, or another doubt; inactive means no such curve, though single readings can be large; an effect the other way counts as inactive or inconclusive.

Experiment [1] has as its target Cellular tumor antigen p53 (Homo sapiens) (UniProt P04637). In words: Primary qHTS for small molecule compounds that upregulate eGFP-tagged delta133p53alpha (in N-terminal) cells. (AID 2060322). Further: nearly all actives have a fitted effect of over 75% in size. Further: potency means the concentration at half of the fitted maximal effect.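 On activation: series mostly up to about 56 µM; 0% = DMSO vehicle and 100% = reference activator.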 The settings on record: NCI-H358 eGFP-delta133p53alpha fluorescence, 24 h; activation: hits give high values. The gist of the method:
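NCI-H358 cells pre-induced 24 h with 10 ng/ml doxycycline to express N-terminal eGFP-delta133p53alpha, then dosed 24 h at 37C without doxycycline; fixed, Hoechst-stained, GFP intensity by laser scanning cytometry, normalized to DMSO (0%) and 57.5 uM 5-azacytidine (100%).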
For orientation: qHTS replaces the single test concentration by a dilution series.

In experiment [2] the target is Aldehyde dehydrogenase, mitochondrial (Homo sapiens) (UniProt P05091). Description: qHTS for Inhibitors of the Aldehyde Dehydrogenase Family (ALDH2) Primary screen (AID 2061308).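 Further: plate controls were vehicle for no effect and reference inhibitor for full effect; nearly all actives have a fitted effect of over 55% in size.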
Experiment [3] deals with Retinaldehyde dehydrogenase 3 (Homo sapiens) (UniProt P47895). Description: qHTS for Inhibitors of the Aldehyde Dehydrogenase Family (ALDH1A3) Primary screen (AID 2061315).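 Further: plate controls were DMSO vehicle for no effect and reference inhibitor for full effect.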

Cellular tumor antigen p53 (Homo sapiens), sequence (P04637 whole entry, looked up): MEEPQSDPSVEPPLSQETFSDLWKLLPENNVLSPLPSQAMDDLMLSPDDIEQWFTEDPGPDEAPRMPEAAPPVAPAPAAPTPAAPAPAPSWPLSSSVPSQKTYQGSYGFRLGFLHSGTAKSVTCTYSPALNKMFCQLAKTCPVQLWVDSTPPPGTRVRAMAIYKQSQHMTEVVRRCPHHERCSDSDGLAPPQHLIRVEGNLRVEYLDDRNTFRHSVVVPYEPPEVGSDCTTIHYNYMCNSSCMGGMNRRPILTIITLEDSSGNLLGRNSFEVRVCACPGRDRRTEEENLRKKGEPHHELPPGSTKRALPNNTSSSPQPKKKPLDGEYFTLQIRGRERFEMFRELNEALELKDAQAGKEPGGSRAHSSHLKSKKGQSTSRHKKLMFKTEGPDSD

For the molecule `CC(=O)OC1CC(O)(C(C)C)C2C(OC(=O)c3ccc(O)cc3)C=C(C)C(=O)CC12C` (stereo unspecified), the activation in experiment [1] is 29.8%. For the same molecule, the Potency result in experiment [2] and in experiment [3] was “inactive” throughout.
In the case of `CC(=O)C1(C)CCC2C3C=C(C)C4=CC(=O)CCC4(C)C3CCC21C` (stereo unspecified), the activation in experiment [1] is -17%. Further, the Potency result in experiment [2] and in experiment [3] was “inactive” each time.
As to `CC1=CC(=O)CC(C)(C)C1CCC(C)O[C@@H]1O[C@H](CO)[C@@H](O)[C@H](O)[C@H]1O` (stereo partly specified), the activation in experiment [1] is -3.57%. The Potency result in experiment [2] and in experiment [3] was “inactive” each time.
As to `C/C(=C\CO)CC/C=C(\C)C(=O)O[C@H]1[C@H](OC2OC=C(C(=O)O)C3CCC(C)(O)C23)O[C@H](CO)[C@@H](O)[C@@H]1O` (stereo partly specified), in experiment [1], the activation is -22.3%. Further, the Potency entry in experiment [2] and in experiment [3] was “inactive” in each case.
In the case of `CC1(C)O[C@H]2CC(=O)OC[C@]23[C@H]2CC[C@@]4(C)[C@H](c5ccoc5)OC(=O)[C@H]5O[C@]54[C@]2(C)C(=O)C[C@@H]13`, in experiment [1], the activation is -25.4% and 64.1% and 3.82%. Further, the Potency result in experiment [2] and in experiment [3] was “inactive” each time.
With `CC(O)(C(=O)O)C1CCC2(C)C1CCC1(C)C2CCC2C3(C)CCC(O)C(C)(COC4OC(CO)C(O)C(O)C4O)C3CCC21C` (stereo unspecified), the activation in experiment [1] was 1.53%. For the same molecule, the Potency entry in experiment [2] and in experiment [3] was “inactive” each time.
Regarding `CN(C)CCCn1cc(C2=C(c3c[nH]c4ccccc34)C(=O)NC2=O)c2ccccc21`, in experiment [1], the Potency was 30.1 µM (active). For the same molecule, the Potency entry in experiment [2] and in experiment [3] was “inactive” each time.
Turning to `CC1=CC(=O)CC(C)(CO)C1(O)/C=C/C(C)O[C@@H]1O[C@H](CO)[C@@H](O)[C@H](O)[C@H]1O` (stereo partly specified), in experiment [1], the activation is -9.82%. For the same molecule, the Potency result in experiment [2] and in experiment [3] was “inactive” in each case.
Turning to `CC(C)C[C@H](CC(=O)NO)C(=O)N[C@H](C(=O)N[C@@H](C)C(=O)NCCN)C(C)(C)C`, the activation in experiment [1] was 3.67%. Besides, the activity change, negative = inhibition in experiment [2] was 1.06% [at 11.2 µM]; in experiment [3], -12.1% [at 11.2 µM].
Consider `CC(=O)O[C@@H]1[C@@H](CO)O[C@@](CO)(O[C@H]2O[C@H](COC(=O)/C=C/c3ccccc3)[C@@H](O)[C@H](O)[C@H]2O)[C@H]1O`, for which the activation in experiment [1] was 2.29%. In addition, the Potency result in experiment [2] and in experiment [3] was “inactive” in each case.
For `CC1=C(COC2OC(CO)C(O)C(O)C2O)C(C(CO)C(=O)O)CC1` (stereo unspecified), the activation in experiment [1] was -6.87%. In addition, the Potency entry in experiment [2] and in experiment [3] was “inactive” in each case.
Take `COC(=O)C1=CO[C@@H](O[C@@H]2O[C@H](CO)[C@@H](O)[C@H](O)[C@H]2O)[C@@H]2C(COC(C)=O)=C[C@H](O)[C@H]12`: in experiment [1], the activation was -14.5%. In addition, the Potency entry in experiment [2] and in experiment [3] was “inactive” each time.
In the case of `Oc1ccc2c(-c3c(-c4ccccn4)nn4c3CCC4)ccnc2c1`, the Potency in experiment [1] is 26.9 µM (active). Also, the Potency entry in experiment [2] and in experiment [3] was “inactive” each time.
Turning to `COc1c2c(c(C)c3c1C(=O)OC3)O[C@@]1(C)C[C@@H](OC(C)=O)[C@]34O[C@](OC)(CC[C@]3(C)[C@H]1C2)OC4(C)C`, in experiment [1], the activation is -5.36%. The Potency result in experiment [2] and in experiment [3] was “inactive” throughout.
With `CC(C)CCC[C@@H](C)[C@H]1CC[C@H]2[C@@H]3CC(=O)[C@H]4C[C@@H](O)CC[C@]4(C)[C@H]3CC[C@]12C`, the activation in experiment [1] is -7%. For the same molecule, the Potency result in experiment [2] and in experiment [3] was “inactive” throughout.
In the case of `NC1Nc2ccccc2C1(N)CC1NC(=O)C(Cc2ccccc2)NC(=O)C(Cc2ccccc2)NC1=O` (stereo unspecified), in experiment [1], the activation is -3.05%. The Potency result in experiment [2] and in experiment [3] was “inactive” throughout.
`CC1(C)CC2C3=CCC4[C@@]5(C)CC[C@H](OC6OCC(O)C(OC7OC(CO)C(O)C(O)C7O)C6O)C(C)(C)C5CC[C@@]4(C)[C@]3(C)C[C@H](O)[C@@]2(CO)[C@H](OC(=O)c2ccccc2)C1` (stereo partly specified): in experiment [1], the activation was 19.8%. The Potency entry in experiment [2] and in experiment [3] was “inactive” throughout.
For `CCOC(=O)C(CCc1ccccc1)NC(C)C(=O)N1C(=O)N(C)CC1C(=O)O` (stereo unspecified), in experiment [1], the activation was -5.25%. Moreover, the Potency result in experiment [2] and in experiment [3] was “inactive” each time.
With `C=C1CC[C@@H]2[C@@](C)(CO[C@@H]3O[C@H](CO)[C@@H](O)[C@H](O)[C@H]3O)[C@H](O)CC[C@@]2(C)[C@@H]1CC/C(C)=C/CO[C@@H]1O[C@H](CO)[C@@H](O)[C@H](O)[C@H]1O`, the activation in experiment [1] is 23.2%. In addition, the Potency result in experiment [2] and in experiment [3] was “inactive” in each case.
For the molecule `CC(CCC1(O)OC2CC3C4CC=C5CC(O[C@@H]6O[C@H](CO)[C@@H](O[C@@H]7O[C@@H](C)[C@H](O)[C@@H](O)[C@H]7O)[C@H](O)[C@H]6O[C@@H]6O[C@@H](C)[C@H](O)[C@@H](O)[C@H]6O)CCC5(C)C4CCC3(C)C2C1C)CO[C@@H]1O[C@H](CO)[C@@H](O)[C@H](O)[C@H]1O` (stereo partly specified), the activation in experiment [1] was 8.04%. In addition, the Potency result in experiment [2] and in experiment [3] was “inactive” each time.
As for `CC1=CC(=O)[C@]2(O[C@@H]3O[C@@H](C)[C@H](O)[C@@H](O)[C@H]3OC(=O)/C=C/c3ccccc3)C=CO[C@@H](O[C@@H]3O[C@H](CO)[C@@H](O)[C@H](O)[C@H]3O)[C@H]12`, the activation in experiment [1] was 3.05%. The Potency result in experiment [2] and in experiment [3] was “inactive” in each case.
Consider `O=[N+]([O-])c1cccc2[nH]c(CNc3nc(N4CCOCC4)nc4c3ncn4-c3ccsc3)nc12`, for which the Potency in experiment [1] was 0.301 µM (active). Also, the Potency entry in experiment [2] and in experiment [3] was “inactive” throughout.
